Consider 40 compounds from PubChem BioAssay (NCATS).

Results filed as inconclusive are left out. Active and inactive are the calls of the source. Calls follow the shape of the dose curve; as a rule, active = well fitted cell-killing curve with a large enough effect; inconclusive = small, poorly fitted or top-dose-only effect, or effect the other way; inactive = no such curve, though single readings can be large or run the other way.
Potency is read from the fitted curve at half-maximal effect.

The assay in a line: Viability qHTS for spleen associated tyrosine kinase inhibitor (SYKi) drug resistant MV4-11 cells (AID 1963824). Also: nearly all actives have a fitted effect of over 35% in size. The following applies: SYKi-resistant MV4-11 viability, CellTiter-Glo, 72 h; series mostly up to 45 µM; viability, % of control: at the top concentration. In outline:
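CellTiter-Glo luminescence, read 10 min after reagent addition, reports viability after a 72 hr compound exposure. Cells are an MV4-11 line made resistant to SYK inhibition, seeded at 500 per well onto compound-containing plates.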
As to `CC1=CC(=O)C2C(C)(C)CCC[C@]2(C)[C@H]1CC[C@H](C)CC(=O)O` (stereo not given in full), the “viability, % of control” value was 74.9% (inactive).

With `CC1(C(=O)O)CCCC2(C)C1CCC13CC(CCC21)C1(CO)OC31` (stereo not given), the “viability, % of control” value is 75.2% (inactive).

In the case of `COc1cc(-c2cc(-c3cccc(O)c3)cnc2N)cc(OC)c1OC`, the Potency is 9.2 µM (active).

Regarding `CN1CCN(C2=Nc3ccccc3Nc3ccc(OS(=O)(=O)C(F)(F)F)cc32)CC1`, the Potency is 20.6 µM (active).

As for `CC1=CC(=O)CC(C)(C)[C@@]1(O)CC[C@@H](C)O[C@@H]1O[C@H](CO)[C@@H](O)[C@H](O)[C@H]1O`, the “viability, % of control” value was 83% (inactive).

Consider `C/C1=C\[C@@H](C)C[C@@H](C)[C@@H](Cc2cnco2)OC(=O)/C(C)=C/[C@@H](C)C[C@@H](C)[C@@H](Cc2cnco2)OC1=O`, for which the Potency was 0.502 µM (active).

Regarding `CCC[C@@H]1C[C@@H](C(=O)N[C@@H]([C@H]2O[C@H](SC)[C@H](O)[C@@H](O)[C@@H]2O)[C@@H](C)O)N(C)C1`, the “viability, % of control” value is 108% (inactive).

With `C=C1C(=O)O[C@@H]2[C@H]1CCC(C)=C1CCC(=O)O[C@]12C`, the Potency was 2.59 µM (active).

As for `c1cc(NC2CCNCC2)nc(-c2cnc3ccccn23)c1`, the Potency was 0.0206 µM (active).

With `O=C(Nc1cnccc1Cl)N1CCN(Cc2ccc3c(c2)OC(F)(F)O3)CC1`, the Potency is 5.9 µM (active).

Take `CCN(CC)CCOC(=O)C1(C2CCCCC2)CCCCC1`: the “viability, % of control” value is 65.9% (inactive).

On to `COc1cc(C2Oc3c(OC)cc(CCCO)cc3C2CO)ccc1O[C@H]1O[C@H](C)[C@@H](O)[C@H](O)[C@@H]1O` (stereo not given in full), for which the “viability, % of control” value is 101% [at 17.3 µM] (inactive).

Take `C=C1C(OC2OCC(O)C(O)C2O)CC2C(C)(C)C(O)CCC2(C)C1CC/C(C)=C\CO` (stereo not given): the Potency is 7.09 µM (active).

As for `CC1=C(CC/C(C)=C/C(=O)O)[C@@]2(C)CCCC(C)(C)C2CC1=O` (stereo not given in full), the “viability, % of control” value was 72.2% (inactive).

Regarding `CC(C)CCCCC(=O)N[C@@H](CO)C(=O)N[C@@H](CC(C)C)C(=O)[C@@]1(CO)CO1`, the Potency was 7.31 µM (active).

Take `COc1cc(O[C@@H]2O[C@H](CO[C@H]3OC[C@](O)(CO)[C@H]3O)[C@@H](O)[C@H](O)[C@H]2O)cc(OC)c1O`: the “viability, % of control” value was 92.1% [at 17.3 µM] (inactive).

`O=C1[C@H](Cc2ccc(O)cc2)N2C(=O)CCN(C(=O)NCc3ccccc3)[C@H]2CN1Cc1cccc2ccccc12`: the Potency was 1.48 µM (active).

`O=[N+]([O-])c1ccc(-[n+]2nc(-c3ccccc3)nn2-c2ccc(I)cc2)cc1`: the “viability, % of control” value was 57.5% (inactive).

As to `C=CC(C)(C)C12CC3C(=O)NC(Cc4cnc[nH]4)C(=O)N3C1Nc1ccccc12` (stereo not given), the “viability, % of control” value was 83% (inactive).

Take `O=C(O)CC(CCc1ccccc1)OC1OC(CO)C(O)C(O)C1O` (stereo not given): the “viability, % of control” value was 87.2% (inactive).

For the compound `CCOc1ccc2nc(SCCN3CCOCC3)[nH]c2c1`, the “viability, % of control” value was 73.3% (inactive).

Turning to `CC(=O)OCC(=O)[C@@]12O[C@@H]1C[C@H]1[C@@H]3CC=C4C[C@@H](O)CC[C@]4(C)[C@H]3CC[C@@]12C`, the Potency is 18.4 µM (active).

For the compound `Cc1noc(-c2ccc(-c3ccc(CC(=O)O)cc3)cc2)c1NC(=O)O[C@H](C)c1ccccc1Cl`, the Potency is 20.6 µM (active).

Turning to `CC(C)S(=O)(=O)Nc1ccc(F)c(C(=O)c2c[nH]c3ncc(-c4cccnc4)cc23)c1F`, the Potency was 2.91 µM (active).

Consider `C=C(CCO)C(=O)OCC1OCC(OC(=O)C(=C)CCO[C@@H]2O[C@H](COC(=O)C(=C)CCO[C@@H]3O[C@H](CO)[C@@H](O)[C@H](O)[C@H]3O)[C@@H](O)[C@H](O)[C@H]2O)C(O)C1O` (stereo not given in full), for which the “viability, % of control” value is 74.6% [at 17.3 µM] (inactive).

As for `CC1CCCC(SCC(O)C(=O)O)CC(=O)c2c(O)cc(O)cc2CC(=O)O1` (stereo not given), the Potency is 2.24 µM (active).

`CC1OC(OC2CCC3(C)C(CCC4(C)C3CC=C3C5CC(C)(C)CCC5(C(=O)OC5OC(CO)C(O)C(O)C5O)CCC34C(=O)O)C2(C)C)C(O)C(O)C1O` (stereo not given): the “viability, % of control” value is 92.1% [at 17.3 µM] (inactive).

In the case of `CCc1cnn2c(NCc3ccc[n+]([O-])c3)cc(N3CCCCC3CCO)nc12` (stereo not given), the Potency is 0.0065 µM (active).

In the case of `C=C1C(=O)O[C@@H]2C=C(COC(C)=O)CC/C=C(\CO)CC[C@@H]12`, the Potency was 14.3 µM (active).

As for `CC[C@H](C(=O)Nc1ccccc1N1CCCC1)c1ccccc1`, the Potency was 23.1 µM (active).

In the case of `CCCCCCCOc1cc2c(cc1/C(C)=C/c1ccc(C(=O)O)cc1)C(C)(C)CCS2(=O)=O`, the Potency is 11.6 µM (active).

As for `CN(C)CCN(Cc1ccc(-c2ccc(CNCCc3ccccc3)cc2)cc1)C(=O)CCC1CCCC1`, the Potency was 0.92 µM (active).

Take `COc1cc(Br)c(S(=O)(=O)Nc2ccc(Cl)c(O[C@@H]3CCN(C)C3)c2)cc1OC`: the Potency is 6.51 µM (active).

Take `C=C1CC[C@@H]2[C@@](C)(CO[C@@H]3O[C@H](CO)[C@@H](O)[C@H](O)[C@H]3O)[C@H](O)CC[C@@]2(C)[C@@H]1CC/C(C)=C/CO[C@@H]1O[C@H](CO)[C@@H](O)[C@H](O)[C@H]1O`: the “viability, % of control” value is 90.2% [at 17.3 µM] (inactive).

As to `C=C1[C@H](OC(C)=O)[C@H]2[C@@H](OC(=O)c3ccccc3)[C@@H](C)C[C@]2(O)[C@@H](OC(C)=O)[C@H](C)/C=C/C(C)(C)C(=O)[C@H](OC(C)=O)[C@H]1OC(C)=O`, the “viability, % of control” value is 74.4% [at 17.3 µM] (inactive).

For `COc1ccc(C[C@H](N)C(=O)N[C@H]2[C@@H](O)[C@H](n3cnc4c(N(C)C)ncnc43)O[C@@H]2CO)cc1`, the Potency was 0.184 µM (active).

On to `C=C1C(=O)O[C@@H]2/C=C(/C)CC3C=C(C[C@H](OC(=O)/C(C)=C\C)[C@@H]12)C(=O)O3` (stereo not given in full), for which the Potency was 2.55 µM (active).

As for `C=C1C(=C/C=C2\CCC[C@]3(C)[C@@H]([C@H](C)/C=C/[C@@H](O)C4CC4)CC[C@@H]23)C[C@@H](O)C[C@@H]1O`, the Potency is 0.188 µM (active).

For `CC1=C(C(=O)Nc2cc(Cl)ccc2Cl)C(c2ccco2)C2=C(CCCC2=O)N1` (stereo not given), the Potency is 16.4 µM (active).

With `C=CCc1ccc(OC(C)Cc2ccc(OC)c(OC)c2)c(OC)c1` (stereo not given), the Potency was 12.8 µM (active).
